Hits are enriched below; roughly 1.6% of the tested compounds scored in any of these assays.
sEH inhibitor – soluble epoxide hydrolase inhibitors, primary screen, biochemical, human sEH; Bifunctional epoxide hydrolase 2 (Homo sapiens), P34913; recombinant human sEH enzymatic activity assay; inhibition, % at 2 µM; actives 0.34% (n = 91,000); in the data active = inhibition above about 80%
sEH activator – soluble epoxide hydrolase activators, primary screen, biochemical, human sEH; actives 0.04% (n = 91,000); purified human sEH enzymatic activity, activator screen; activation, % at 2 µM; in the data active = activation above about 37%
PLK1 inh – human PLK1 kinase inhibitors, primary screen, biochemical, TR-FRET. Serine/threonine-protein kinase PLK1 (Homo sapiens), P53350. recombinant PLK1 kinase, TR-FRET peptide phosphorylation. inhibition, % at 10 µM. actives 0.53% (n = 97,000). AID 619, 2007;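 active = inhibition of 50% or more in the single-concentration screen; inactive = inhibition below 50%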;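 also: 0% = DMSO max control and 100% = H-89 dihydrochloride min control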
PTK2B oligo ant – antagonists of Pyk2 self-association, primary screen, Q293 cells, FERM NanoBiT luminescence, HTS; Protein-tyrosine kinase 2-beta (Homo sapiens), Q14289; stronger effect = lower value; z-score (the deposit names both 25 µM and 10 µM); actives 0.83% (n = 99,000); AID 1347419, 2020;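 active = Z-score of -3 or lower, scaled per plate to the spread of control and sample wells; inactive = z-score above -3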;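 also: negative z-score means lost luminescence so less FERM oligomerization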
Target sequence (Q14289 whole entry, looked up): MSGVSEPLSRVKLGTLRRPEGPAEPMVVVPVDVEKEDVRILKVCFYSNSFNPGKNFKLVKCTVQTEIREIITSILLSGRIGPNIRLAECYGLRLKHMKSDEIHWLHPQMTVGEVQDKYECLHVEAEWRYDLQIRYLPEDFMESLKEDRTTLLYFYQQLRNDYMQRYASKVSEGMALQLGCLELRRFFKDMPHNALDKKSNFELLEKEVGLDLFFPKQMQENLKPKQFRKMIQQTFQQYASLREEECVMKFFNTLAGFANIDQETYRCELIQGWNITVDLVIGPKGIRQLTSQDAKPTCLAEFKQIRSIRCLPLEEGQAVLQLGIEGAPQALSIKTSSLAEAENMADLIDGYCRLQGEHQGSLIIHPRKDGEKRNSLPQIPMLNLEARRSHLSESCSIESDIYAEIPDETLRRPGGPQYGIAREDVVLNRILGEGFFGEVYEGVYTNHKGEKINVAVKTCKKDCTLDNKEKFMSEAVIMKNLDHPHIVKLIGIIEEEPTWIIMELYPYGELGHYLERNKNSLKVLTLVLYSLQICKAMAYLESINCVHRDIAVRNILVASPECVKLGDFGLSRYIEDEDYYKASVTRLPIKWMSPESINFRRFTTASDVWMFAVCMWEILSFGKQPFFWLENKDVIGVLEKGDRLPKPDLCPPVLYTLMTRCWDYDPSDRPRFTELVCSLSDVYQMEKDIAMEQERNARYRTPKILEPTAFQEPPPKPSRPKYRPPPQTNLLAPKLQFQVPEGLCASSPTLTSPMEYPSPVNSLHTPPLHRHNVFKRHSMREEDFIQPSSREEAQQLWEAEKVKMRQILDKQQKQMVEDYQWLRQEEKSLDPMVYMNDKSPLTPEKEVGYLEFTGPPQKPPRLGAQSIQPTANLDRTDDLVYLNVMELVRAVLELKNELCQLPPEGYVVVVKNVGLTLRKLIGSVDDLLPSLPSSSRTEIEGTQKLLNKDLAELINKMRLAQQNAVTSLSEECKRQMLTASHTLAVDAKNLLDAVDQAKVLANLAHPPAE
Plk1 PBD FP – Plk1 polo box domain binding inhibitors, primary screen, biochemical, fluorescence polarization; actives 0.13% (n = 97,000); Plk1 PBD phosphopeptide binding; Serine/threonine-protein kinase PLK1 (Homo sapiens), P53350; inhibition, %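 (tested at about 20 µM)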; in the data active = inhibition above about 34%, passing the limit was not always enough
PLK1 inh conf – PLK1 kinase activity inhibitors, confirmation, biochemical, TR-FRET, duplicate runs. shares compounds with PLK1 inh. recombinant PLK1 kinase, TR-FRET peptide phosphorylation. inhibition, % at 10 µM. actives 20% (n = 210);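 active = inhibition at or above 50% in each of two repeat confirmation tests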;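 also: 0% = DMSO max control and 100% = H-89 kinase-blocked min control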
Plk1 interf – compound interference with Plk1 assay readout, artefact control for Plk1 kinase inhibitor project, biochemical, TR-FRET, compound added post-reaction; 210 tested, under 10 active; inhibition (interference), % at 10 µM; shares compounds with PLK1 inh;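 active = both duplicate runs show 50% or greater inhibition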;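 also: 0% = DMSO max control and 100% = H-89 min control inhibited reaction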
Redox H2O2 DR – redox cycling hydrogen peroxide generation, dose response, artefact control for Plk1 PBD inhibitor project, biochemical | shares compounds with Plk1 PBD FP | redox cycling H2O2 generation, DTT, counter-screen | EC50, µM | 120 tested, under 10 active | AID 876, 2007; call rule not given here
* = called active by the depositor; x = no result shown.

SMILES	sEH inhibitor	sEH activator	PLK1 inh	PTK2B oligo ant	Plk1 PBD FP	others
CN(C)CCN=Cc1c(O)n(-c2cccc(C(F)(F)F)c2)c(=O)[nH]c1=O	x	x	x	0.87	x
Cn1ncnc2c(=O)n(C)c(=O)nc1-2	x	x	x	-3.27*	x
Cc1ccccc1-n1c(O)c(C=NCCN2CCOCC2)c(=O)[nH]c1=O	-5.7	4.8	-16.8	0.38	22.0
NC(=O)CN1C2CCC1CC(NC(=O)C1CC1)C2 (stereo not given)	-4.4	4.8	-4.0	-0.05	-23.1
O=[N+]([O-])c1ccc(N2CCNCC2)cc1NCC1CCCO1 (stereo not given)	17.3	-16.8	-7.1	-1.45	47.2*	Redox H2O2 DR=>50
CC(Cc1ccccc1)NC(=O)NC(C)Cc1ccccc1 (stereo not given)	97.9*	-97.9	-2.1	0.99	-13.9
COC(=O)CSC1=NP(=S)(SCC(=O)OC)N2CCCC2=C1C#N (stereo not given)	9.9	-8.8	-3.3	0.7	9.9
Cc1ccc2c(c1)CC1(CN2C)C(=O)NC(=O)N(c2ccccc2C)C1=O (stereo not given)	-0.2	0.6	-15.5	0.13	40.1*	Redox H2O2 DR=>50
O=C1Nc2ccccc2/C1=C/c1cnc[nH]1	-9.3	11.6	60.7*	-0.41	-10.4
CCOC(=O)c1c(C)n(Cc2ccc3c(c2)OCO3)c2ccc(O)cc12	24.0	-24.1	-2.8	-3.28*	0.8
CCOC(=O)c1c(C)n(COCCO)c2ccc(O)cc12	7.6	-9.0	-4.2	1.1	2.9
CN1C(=O)C(=Cc2ccccc2Oc2ccc(Cl)c(F)c2)C(=O)N(C)C1=O	13.3	-8.2	-5.5	-4.45*	-4.8
CN1C(=O)N(C)C(=O)C2(Sc3ccccc3C2=O)C1=O	6.7	-7.1	-8.9	-1.32	57.2*	Redox H2O2 DR=>50
O=C(CNC1CCCCC1)N1CCC2(CC1)OCCO2	7.6	-5.8	-0.8	0.27	-18.9
Cc1ccc2c(c1)CC1(CN2C)C(=O)NC(=O)N(c2cccc(C)c2C)C1=O (stereo not given)	-9.9	10.4	-8.5	1.06	-7.0
COC(=O)c1c(C)n(Cc2ccc3c(c2)OCO3)c2ccc(O)cc12	-0.6	-4.7	-2.1	-4*	-9.2
CN(C)c1ccc(N=Cc2c(O)n(CCC3=CCCCC3)c(=O)[nH]c2=O)cc1	6.8	-9.5	-6.3	-3.42*	5.7
COc1ccc2[nH]c(C)c(CCN3CCC(=O)C(C)C3C)c2c1 (stereo not given)	x	x	82.7*	x	13.6	PLK1 inh conf=-3.6;Plk1 interf=-53.6
CCOC(=O)c1c(C)n(Cc2ccco2)c2ccc(O)cc12	6.8	-1.8	-11.6	-1.39	-7.9
CC1SC2(CN3CCC2CC3)NC1=O (stereo not given)	x	x	-3.0	0.19	7.9
Cc1cc(NCCN)nc2ccccc12	6.8	-5.4	40.8	1.19	-33.9
O=C(Cn1cc(C(=O)c2ccccc2F)c2ccccc21)NCc1ccco1	x	x	-10.3	-3.23*	15.4
C(=NC12CN3CN(CN(C3)C1)C2)c1cccs1	6.4	-3.7	-3.5	0.97	-19.5
NCC1(c2ccc3c(c2)OCCO3)CCCC1	4.2	-2.3	-2.7	0.59	15.7

Assay outcomes: PubChem BioAssay, several laboratories
